Common to all, as to assay: DAPPL (digital affinity profiling via proximity ligation, sequencing); 10 mM Tris-HCl pH 7.5, 50 mM NaCl, 1 mM DTT, 4% glycerol, room temperature, 30 min; GST-TFs on glutathione beads, 16-mer random dsDNA library, 0.1% formaldehyde crosslink after washing; high values mean tight binding
Holding throughout (conditions): protein: recombinant; tags: N-terminal GST; dsDNA, one strand shown

One test concerns the target T1, FLI1 (Homo sapiens, UniProt Q01543 1-452).
T1 sequence: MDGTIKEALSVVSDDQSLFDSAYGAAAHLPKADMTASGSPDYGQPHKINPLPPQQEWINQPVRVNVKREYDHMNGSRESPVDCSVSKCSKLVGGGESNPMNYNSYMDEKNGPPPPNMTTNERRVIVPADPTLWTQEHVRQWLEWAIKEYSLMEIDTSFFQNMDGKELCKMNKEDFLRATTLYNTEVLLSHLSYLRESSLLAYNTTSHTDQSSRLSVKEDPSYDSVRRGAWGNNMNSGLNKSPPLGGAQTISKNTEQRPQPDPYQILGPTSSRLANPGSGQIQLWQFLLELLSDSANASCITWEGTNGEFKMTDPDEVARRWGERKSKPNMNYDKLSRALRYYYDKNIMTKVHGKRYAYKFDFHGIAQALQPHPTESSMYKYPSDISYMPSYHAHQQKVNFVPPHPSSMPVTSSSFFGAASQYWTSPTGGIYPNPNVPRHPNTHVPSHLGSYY
The procedure, abridged:
(§1)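 Binding signal is given per hexamer as its read frequency for a factor divided by its frequency in the tag-only sample. GST-fused human transcription factors were expressed in yeast, captured on glutathione beads, barcoded with DNA and pooled with that sample, then incubated with 200 nmole of a 16-mer random double-stranded DNA library in Tris/NaCl/DTT/glycerol buffer for 30 min at room temperature. The pools were then washed, crosslinked, proximity-ligated, amplified by PCR and sequenced on an Illumina NextSeq500.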

A further test concerns the target T2, ELK1 (Homo sapiens, UniProt P19419 1-428).
T2 sequence: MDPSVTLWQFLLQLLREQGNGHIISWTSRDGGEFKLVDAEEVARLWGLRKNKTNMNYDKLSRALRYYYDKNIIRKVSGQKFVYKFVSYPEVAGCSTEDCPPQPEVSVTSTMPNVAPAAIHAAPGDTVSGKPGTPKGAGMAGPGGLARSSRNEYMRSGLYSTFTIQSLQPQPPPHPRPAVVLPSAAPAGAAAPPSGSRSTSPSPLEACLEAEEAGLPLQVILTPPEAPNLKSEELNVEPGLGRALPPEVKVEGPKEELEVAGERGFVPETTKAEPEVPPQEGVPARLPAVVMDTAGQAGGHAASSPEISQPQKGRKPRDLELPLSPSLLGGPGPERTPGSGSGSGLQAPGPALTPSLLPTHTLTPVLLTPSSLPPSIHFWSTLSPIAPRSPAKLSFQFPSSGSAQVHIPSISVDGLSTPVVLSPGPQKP
The procedure, abridged:
as §1

The next test deals with T3, GABPA (Homo sapiens, UniProt Q06546 1-454).
T3 sequence: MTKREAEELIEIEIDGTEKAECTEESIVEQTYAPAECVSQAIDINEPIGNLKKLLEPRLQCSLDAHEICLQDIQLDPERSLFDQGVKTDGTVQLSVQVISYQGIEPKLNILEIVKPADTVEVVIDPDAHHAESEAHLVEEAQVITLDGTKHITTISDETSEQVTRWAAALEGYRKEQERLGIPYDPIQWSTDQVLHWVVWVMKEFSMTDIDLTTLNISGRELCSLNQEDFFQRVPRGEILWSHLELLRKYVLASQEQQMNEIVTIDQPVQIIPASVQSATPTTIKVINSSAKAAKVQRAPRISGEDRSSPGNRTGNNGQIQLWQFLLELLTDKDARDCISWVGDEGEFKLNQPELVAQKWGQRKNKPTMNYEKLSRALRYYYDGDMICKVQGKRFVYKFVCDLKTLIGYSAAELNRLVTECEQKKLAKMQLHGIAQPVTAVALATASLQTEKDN
In a few lines:
as §1

The next test deals with T4, ERG (Homo sapiens, UniProt P11308 1-479).
T4 sequence: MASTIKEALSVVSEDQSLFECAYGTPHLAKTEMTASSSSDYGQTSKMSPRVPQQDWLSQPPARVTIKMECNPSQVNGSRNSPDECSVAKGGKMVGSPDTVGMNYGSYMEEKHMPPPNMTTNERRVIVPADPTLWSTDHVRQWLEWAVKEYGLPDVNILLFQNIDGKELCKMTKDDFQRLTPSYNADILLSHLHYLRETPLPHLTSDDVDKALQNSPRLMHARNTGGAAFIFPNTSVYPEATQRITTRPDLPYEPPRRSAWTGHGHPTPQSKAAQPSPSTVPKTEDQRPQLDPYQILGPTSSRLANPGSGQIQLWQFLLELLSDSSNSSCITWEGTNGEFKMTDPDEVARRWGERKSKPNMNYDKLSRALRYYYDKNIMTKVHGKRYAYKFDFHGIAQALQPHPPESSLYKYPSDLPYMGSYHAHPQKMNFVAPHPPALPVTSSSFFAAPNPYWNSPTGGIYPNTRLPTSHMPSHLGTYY
The procedure, abridged:
as §1

The target in the next test is ELF1 (Homo sapiens, UniProt P32519 1-619). In a few lines:
as §1

Another test deals with T5, EHF (Homo sapiens, UniProt Q9NZC4 1-300).
T5 sequence: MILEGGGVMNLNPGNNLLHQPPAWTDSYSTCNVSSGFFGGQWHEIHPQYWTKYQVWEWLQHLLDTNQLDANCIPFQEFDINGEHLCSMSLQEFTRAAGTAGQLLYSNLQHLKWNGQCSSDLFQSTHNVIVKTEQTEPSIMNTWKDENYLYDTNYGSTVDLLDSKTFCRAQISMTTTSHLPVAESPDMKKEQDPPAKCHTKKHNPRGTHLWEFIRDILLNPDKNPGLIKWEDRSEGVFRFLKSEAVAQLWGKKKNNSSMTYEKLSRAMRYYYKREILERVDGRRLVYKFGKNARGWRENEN
In a few lines:
as §1

In the next test the target is SPI1 (Homo sapiens, UniProt P17947 1-270). In a few lines:
as §1

The target in a further test is SPIB (Homo sapiens, UniProt Q01892 1-262). The procedure, abridged: as §1
For the next test, the target named is T6, ELK3 (Homo sapiens, UniProt P41970 1-407).
T6 sequence: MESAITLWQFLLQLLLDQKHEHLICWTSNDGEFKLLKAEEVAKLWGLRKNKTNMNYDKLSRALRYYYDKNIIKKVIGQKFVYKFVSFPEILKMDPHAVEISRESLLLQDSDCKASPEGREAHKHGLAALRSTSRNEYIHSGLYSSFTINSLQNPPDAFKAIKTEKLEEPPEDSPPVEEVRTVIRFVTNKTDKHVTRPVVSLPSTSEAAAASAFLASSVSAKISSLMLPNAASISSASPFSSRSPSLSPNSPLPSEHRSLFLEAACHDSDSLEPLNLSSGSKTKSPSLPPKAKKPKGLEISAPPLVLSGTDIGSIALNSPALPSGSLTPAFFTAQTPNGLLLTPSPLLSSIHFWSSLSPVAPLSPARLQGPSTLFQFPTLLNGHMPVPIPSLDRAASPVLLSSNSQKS
In a few lines: as §1

ELF1, sequence (P32519 whole entry): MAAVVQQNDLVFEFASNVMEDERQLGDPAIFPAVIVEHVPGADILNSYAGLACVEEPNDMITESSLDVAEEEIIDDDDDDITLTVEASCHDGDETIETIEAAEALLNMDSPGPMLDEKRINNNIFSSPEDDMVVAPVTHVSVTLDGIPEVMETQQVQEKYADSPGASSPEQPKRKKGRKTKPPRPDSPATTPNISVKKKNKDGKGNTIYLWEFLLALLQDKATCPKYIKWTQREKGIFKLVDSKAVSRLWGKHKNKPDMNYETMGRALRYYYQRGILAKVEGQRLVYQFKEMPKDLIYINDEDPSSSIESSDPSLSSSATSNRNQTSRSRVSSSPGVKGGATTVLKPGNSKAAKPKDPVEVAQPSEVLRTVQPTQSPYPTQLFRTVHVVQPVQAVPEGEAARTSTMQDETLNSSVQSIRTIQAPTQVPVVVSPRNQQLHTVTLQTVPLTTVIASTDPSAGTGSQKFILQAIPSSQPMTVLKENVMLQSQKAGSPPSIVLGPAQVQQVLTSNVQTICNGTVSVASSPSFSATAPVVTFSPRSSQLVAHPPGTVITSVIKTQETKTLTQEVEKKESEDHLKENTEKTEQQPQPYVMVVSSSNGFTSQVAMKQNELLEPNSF
SPIB, sequence (Q01892 whole entry): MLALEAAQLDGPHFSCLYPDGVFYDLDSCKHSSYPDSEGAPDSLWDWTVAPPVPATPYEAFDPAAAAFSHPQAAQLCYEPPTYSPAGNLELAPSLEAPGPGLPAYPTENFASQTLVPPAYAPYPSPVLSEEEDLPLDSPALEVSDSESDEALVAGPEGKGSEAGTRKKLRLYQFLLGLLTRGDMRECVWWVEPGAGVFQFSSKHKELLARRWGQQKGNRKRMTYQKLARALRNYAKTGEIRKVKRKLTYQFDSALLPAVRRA

As for GTCCTA, the binding signal with FLI1 was 1.15 fold enrichment (6-mer frequency, TF over GST control); in the test with ELK1 it was 1.19 fold enrichment (6-mer frequency, TF over GST control); in the test with GABPA, 1.22 fold enrichment (6-mer frequency, TF over GST control); with ERG, 1.14 fold enrichment (6-mer frequency, TF over GST control); with ELF1 it was 1.12 fold enrichment (6-mer frequency, TF over GST control); with EHF, 1.16 fold enrichment (6-mer frequency, TF over GST control). The binding signal in the test with SPI1 is 1.16 fold enrichment (6-mer frequency, TF over GST control); in the test with SPIB, 1.18 fold enrichment (6-mer frequency, TF over GST control); in the test with ELK3, 1.12 fold enrichment (6-mer frequency, TF over GST control).
Take TATAAT: the binding signal was 1.14 fold enrichment (6-mer frequency, TF over GST control) with FLI1; 1.24 fold enrichment (6-mer frequency, TF over GST control) in the test with ELK1; 1.12 fold enrichment (6-mer frequency, TF over GST control) with GABPA; 1.07 fold enrichment (6-mer frequency, TF over GST control) with ERG; 1.18 fold enrichment (6-mer frequency, TF over GST control) in the test with ELF1; 1.18 fold enrichment (6-mer frequency, TF over GST control) with EHF. The binding signal in the test with SPI1 is 1.15 fold enrichment (6-mer frequency, TF over GST control); with SPIB, 1.15 fold enrichment (6-mer frequency, TF over GST control); in the test with ELK3, 1.22 fold enrichment (6-mer frequency, TF over GST control).
On to CTTTGA, for which the binding signal with FLI1 is 1.29 fold enrichment (6-mer frequency, TF over GST control); with ELK1, 1.22 fold enrichment (6-mer frequency, TF over GST control); in the test with GABPA, 1.26 fold enrichment (6-mer frequency, TF over GST control); with ERG, 1.26 fold enrichment (6-mer frequency, TF over GST control); in the test with ELF1, 1.26 fold enrichment (6-mer frequency, TF over GST control); in the test with EHF it was 1.16 fold enrichment (6-mer frequency, TF over GST control). The binding signal with SPI1 was 1.21 fold enrichment (6-mer frequency, TF over GST control); with SPIB, 1.24 fold enrichment (6-mer frequency, TF over GST control); with ELK3, 1.15 fold enrichment (6-mer frequency, TF over GST control).
Turning to CACGTT, the binding signal in the test with FLI1 was 1.28 fold enrichment (6-mer frequency, TF over GST control); in the test with ELK1, 1.35 fold enrichment (6-mer frequency, TF over GST control); in the test with GABPA it was 1.3 fold enrichment (6-mer frequency, TF over GST control); in the test with ERG, 1.28 fold enrichment (6-mer frequency, TF over GST control); with ELF1, 1.29 fold enrichment (6-mer frequency, TF over GST control); in the test with EHF it was 1.24 fold enrichment (6-mer frequency, TF over GST control). In addition, the binding signal in the test with SPI1 was 1.3 fold enrichment (6-mer frequency, TF over GST control); with SPIB, 1.21 fold enrichment (6-mer frequency, TF over GST control); with ELK3 it was 1.25 fold enrichment (6-mer frequency, TF over GST control).
TTAGTT: the binding signal was 1.36 fold enrichment (6-mer frequency, TF over GST control) in the test with FLI1; 1.38 fold enrichment (6-mer frequency, TF over GST control) in the test with ELK1; 1.18 fold enrichment (6-mer frequency, TF over GST control) with GABPA; 1.24 fold enrichment (6-mer frequency, TF over GST control) with ERG; 1.31 fold enrichment (6-mer frequency, TF over GST control) with ELF1; 1.3 fold enrichment (6-mer frequency, TF over GST control) with EHF. The binding signal is 1.27 fold enrichment (6-mer frequency, TF over GST control) with SPI1; 1.31 fold enrichment (6-mer frequency, TF over GST control) in the test with SPIB; 1.31 fold enrichment (6-mer frequency, TF over GST control) with ELK3.
In the case of CAATTA, the binding signal is 1.05 fold enrichment (6-mer frequency, TF over GST control) with FLI1; 1.11 fold enrichment (6-mer frequency, TF over GST control) with ELK1; 1.1 fold enrichment (6-mer frequency, TF over GST control) in the test with GABPA; 1.05 fold enrichment (6-mer frequency, TF over GST control) with ERG; 1.1 fold enrichment (6-mer frequency, TF over GST control) in the test with ELF1; 1.07 fold enrichment (6-mer frequency, TF over GST control) with EHF. The binding signal is 1.15 fold enrichment (6-mer frequency, TF over GST control) with SPI1; 1.16 fold enrichment (6-mer frequency, TF over GST control) with SPIB; 1.05 fold enrichment (6-mer frequency, TF over GST control) with ELK3.
In the case of ACCCTA, the binding signal in the test with FLI1 was 1.19 fold enrichment (6-mer frequency, TF over GST control); with ELK1, 1.36 fold enrichment (6-mer frequency, TF over GST control); with GABPA, 1.25 fold enrichment (6-mer frequency, TF over GST control); in the test with ERG it was 1.18 fold enrichment (6-mer frequency, TF over GST control); with ELF1, 1.32 fold enrichment (6-mer frequency, TF over GST control); with EHF, 1.09 fold enrichment (6-mer frequency, TF over GST control). Further, the binding signal with SPI1 is 1.19 fold enrichment (6-mer frequency, TF over GST control); with SPIB it was 1.16 fold enrichment (6-mer frequency, TF over GST control); in the test with ELK3, 1.29 fold enrichment (6-mer frequency, TF over GST control).
